ssDAF12 agonist: S. stercoralis DAF-12 nuclear receptor activators, primary screen, cell-based, luminescence, HEK293, GRIP1 co-expression, lit1-tk-luc; actives 1% (n = 370,000); activation, % at 6.8 µM; Nuclear hormone receptor DAF-12 (Strongyloides stercoralis); HEK293 ssDAF-12/GRIP1 lit1-tk-luc reporter; % of 3 µM dafachronic acid response;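 active = activation above the mean over all tested compounds plus 3 SD, cut at about 0.9% in these data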
DAX1 inh-1: DAX1 (NR0B1) inhibitors, primary screen, cell-based, HEK293, Gal4-DAX1, luciferase luminescence | inhibition, % at 6.75 µM | AID 504766, 2011 | actives 0.99% (n = 340,000) | HEK293 Gal4-DAX1 luciferase reporter;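 active = inhibition above the mean over all tested compounds plus 3 SD, cut at about 4.2% in these data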;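 note: inhibition shows as a rise in luminescence from relieved DAX1 repression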
Target sequence (P51843 207-470 limits assumed): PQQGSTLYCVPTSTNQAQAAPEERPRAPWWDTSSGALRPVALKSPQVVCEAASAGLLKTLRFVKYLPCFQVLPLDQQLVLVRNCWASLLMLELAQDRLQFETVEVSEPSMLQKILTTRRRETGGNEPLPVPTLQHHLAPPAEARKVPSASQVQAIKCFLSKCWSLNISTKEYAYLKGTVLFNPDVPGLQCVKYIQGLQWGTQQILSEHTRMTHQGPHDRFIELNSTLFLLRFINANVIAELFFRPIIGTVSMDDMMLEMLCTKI
hcDAF12 agonist: H. contortus DAF-12 nuclear receptor activators, primary screen, cell-based, luminescence, HEK293, lit1-tk-luc reporter; HEK293 hcDAF-12 lit1-tk-luc reporter; 0% DMSO, 100% Δ7-dafachronic acid; AID 652067, 2013; activation, % at 6.8 µM; actives 1.4% (n = 370,000);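 active = activation above the mean of all tested compounds plus 3 SD, cut at about 5.5% in these data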
SMARCA2 activ: SMARCA2 (BRM) function activators, primary screen, cell-based, luminescence, high throughput. actives 1% (n = 370,000). activation, % at 9.1 µM. MG213 cells, MMTV-luciferase reporter, dexamethasone, overnight; in the data active = activation above about 7.8%
DAX1 inh-2: DAX1 (NR0B1) inhibitors on StAR promoter, primary screen, cell-based, luminescence, SF-1 (NR5A1), full-length DAX-1 | HEK293T StAR-luciferase reporter, SF-1/DAX-1 repression relief | inhibition, % at 6.8 µM | actives 1.1% (n = 370,000) | AID 652010, 2013;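 active = inhibition above the mean over all tested compounds plus 3 SD, cut at about 3.6% in these data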;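 note: higher inhibition means more luminescence from relief of DAX-1 repression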
hgDAF-12 ag: H. glycines DAF-12 receptor agonists, primary screen, cell-based, luminescence, HEK293, GAL4 fusion, UAS-luciferase | AID 687014, 2013 | HEK293 GAL4-hgDAF12 UAS-luciferase reporter, agonist luminescence; normalized to butyrate control | activation, % at 6.8 µM | actives 1.8% (n = 370,000) | Nuclear hormone receptor DAF-12 (Heterodera glycines), GAL4 fusion;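 active = activation above a cutoff set at the mean of all screened compounds plus 3 SD, cut at about 10% in these data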
DAX1 inh confirm: DAX1 (NR0B1) inhibitors relieving SF-1 repression, confirmation, cell-based, luminescence, HEK293T, full-length DAX-1, SF-1 activated StAR promoter | actives 87% (n = 2,400) | HEK293T StAR-promoter luciferase reporter, SF-1/DAX-1 repression | shares compounds with DAX1 inh-2 | inhibition, % at 6.8 µM;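 active = inhibition above the average of every tested compound plus 3 SD, cut at about 3.8% in these data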
SF1 mutant ctr: StAR reporter signal changes without DAX1, counter-screen for DAX1 inhibitor project, cell-based, luminescence, AF-2 mutant SF-1, transactivation; AID 652136, 2013; HEK293 StAR-luciferase, SF-1 AF2 mutant; inhibition, % at 6.8 µM; actives 78% (n = 2,400); shares compounds with DAX1 inh-2;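 active = inhibition above the mean of all tested compounds plus 3 SD, cut at about 3% in these data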
SMARCA2 conf: SMARCA2 (BRM) function activators, confirmation, cell-based, luminescence, triplicate | shares compounds with SMARCA2 activ | MG213 cells, MMTV-luciferase with dexamethasone, overnight; MG213 cells expressing E1A, Rb sequestered; DMSO wells 0%, reference activator 100% | activation, % at 9.1 µM | actives 30% (n = 3,500);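 active = activation above its plate's cutoff, the mean activation of tested wells plus 3 SD, cut at about 7.9% in these data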
GAL4-VP16 Luc: GAL4-VP16 luciferase reporter activation, counter-screen for SMARCA2 (BRM) activator project, cell-based, pG5luc, luminescence, high throughput; shares compounds with SMARCA2 activ; HEK293 GAL4-VP16 pG5luc reporter; scaled: DMSO wells 0%, SAHA wells 100%; actives 41% (n = 3,500); activation, % at 9.1 µM;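 active = activation above the solvent-only control well mean plus 3 SD, averaged across control plates, cut at about 5.2% in these data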
LXRb hcDAF ctr: LXR agonists, Gal4 luciferase reporter, confirmation, counter-screen for hcDAF-12 agonist project, cell-based, luminescence, HEK293, H. contortus campaign | shares compounds with hcDAF12 agonist | HEK293 Gal4-LXR tk-luc reporter, 24 h; normalized: DMSO 0%, positive control 100% | activation, % at 6.8 µM | 3,400 tested, under 10 active | AID 743027, 2013;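 active = mean percent activation of the reporter above a cutoff set as the average over tested compounds plus their standard deviation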
Target sequence (P55055 whole entry, looked up, the tested form may be a part): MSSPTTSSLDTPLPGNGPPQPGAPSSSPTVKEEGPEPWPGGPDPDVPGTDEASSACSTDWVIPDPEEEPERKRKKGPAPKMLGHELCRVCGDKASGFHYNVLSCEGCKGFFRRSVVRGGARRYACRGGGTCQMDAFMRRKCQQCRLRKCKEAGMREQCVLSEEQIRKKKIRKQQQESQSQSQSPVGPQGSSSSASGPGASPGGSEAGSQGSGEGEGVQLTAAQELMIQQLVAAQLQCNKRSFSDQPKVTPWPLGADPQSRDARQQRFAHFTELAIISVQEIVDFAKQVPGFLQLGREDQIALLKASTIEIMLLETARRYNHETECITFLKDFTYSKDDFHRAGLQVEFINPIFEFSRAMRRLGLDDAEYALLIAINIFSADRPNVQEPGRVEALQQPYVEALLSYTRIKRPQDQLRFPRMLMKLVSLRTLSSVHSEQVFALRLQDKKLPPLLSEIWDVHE
hcDAF12 ag: H. contortus DAF-12 receptor agonists, confirmation, cell-based, luminescence, HEK293, lit1-tk-luc, triplicate; shares compounds with hcDAF12 agonist; HEK293 hcDAF-12 lit1-tk-luc reporter; % of Δ7-dafachronic acid response; activation, % at 6.8 µM; actives 61% (n = 3,400);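 active = mean activation across triplicate tests above the threshold derived from the earlier primary screen, cut at about 5.5% in these data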
hgDAF12 ag: H. glycines DAF-12 receptor agonists, confirmation, cell-based, luminescence, HEK293, GAL4-LBD fusion; activation, % at 6.8 µM; shares compounds with hgDAF-12 ag; HEK293 GAL4-hgDAF12 luciferase reporter, agonist mode; percent of butyrate response; actives 80% (n = 3,300);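 active = mean activation over triplicate wells above the hit cutoff derived from the earlier primary screen, cut at about 11% in these data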
LXRb DAF12 ctr: LXR agonists, Gal4 luciferase reporter, confirmation, counter-screen for hgDAF-12 agonist project, cell-based, luminescence, HEK293, H. glycines campaign | shares compounds with hgDAF-12 ag | 24 h | 3,300 tested, under 10 active | activation, % at 6.8 µM;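 active = mean activation of the triplicate above a set limit carried over from the primary screen, none filed active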
Of the large screens only hits and unclear results are named; the others gave an inactive call (follow-up assays come after a bar, where shown). Only some compounds are listed: those with a hit (about 4.8% of all), similar ones and a draw of the others.

O=C(Cc1c(F)cccc1Cl)NC1CCN(Cc2ccccc2)CC1	none
Cc1ccn2c(Cc3ccccc3)c(-c3ccc(Br)cc3)nc2c1	DAX1 inh-2 8.4, hgDAF-12 ag 16.9 | DAX1 inh confirm 5.3 | SF1 mutant ctr inactive | hgDAF12 ag inactive | LXRb DAF12 ctr inactive
CCC(C)NCC(=O)Nc1ccc(-c2nc3cc(NC(=O)CNC(C)CC)ccc3o2)cc1 (configuration not stated)	none
CCOc1ccc2oc(C(=O)Nc3cc(C)ccn3)c(C)c2c1	DAX1 inh-2 13.1, hgDAF-12 ag 13.6 | DAX1 inh confirm 11.0 | SF1 mutant ctr 5.0 | hgDAF12 ag 17.2 | LXRb DAF12 ctr inactive
CCCC(=O)Nc1c(C(=O)OCC)[nH]c2ccccc12	none
Cn1c(SCC(=O)NCCN2CCCCC2)nc2cccnc21	none (no result: DAX1 inh-1)
Cc1ccc2nc(-c3ccc(NC(=O)CCN4C(=O)c5ccccc5C4=O)cc3)sc2c1	ssDAF12 agonist 0.9, hcDAF12 agonist 8.7, DAX1 inh-2 5.9, hgDAF-12 ag 17 | DAX1 inh confirm 15 | SF1 mutant ctr 4.5 | LXRb hcDAF ctr inactive | hcDAF12 ag 8.3 | hgDAF12 ag 21 | LXRb DAF12 ctr inactive
O=C(NNC(=S)Nc1ccccc1Cl)c1ccccc1	DAX1 inh-2 14.8, hgDAF-12 ag 13.8 | DAX1 inh confirm 11.7 | SF1 mutant ctr 8.2 | hgDAF12 ag 17.8 | LXRb DAF12 ctr inactive
N/C(=N\OC(=O)/C=C/c1ccccc1)c1ccccn1	hcDAF12 agonist 7.0, DAX1 inh-2 5.9, hgDAF-12 ag 13.4 | DAX1 inh confirm 11.4 | SF1 mutant ctr 6.6 | LXRb hcDAF ctr inactive | hcDAF12 ag inactive | hgDAF12 ag 13.9 | LXRb DAF12 ctr inactive
Cc1ccnc(NC(=O)c2oc3ccccc3c2C)c1	ssDAF12 agonist 3.0, hcDAF12 agonist 19.9, DAX1 inh-2 10.5, hgDAF-12 ag 22.1 | DAX1 inh confirm 9.2 | SF1 mutant ctr 3.7 | LXRb hcDAF ctr inactive | hcDAF12 ag 15.1 | hgDAF12 ag 19.6 | LXRb DAF12 ctr inactive
Cc1nc(N)sc1-c1csc(Nc2ncccn2)n1	SMARCA2 activ 56.2, DAX1 inh-2 5.4, hgDAF-12 ag 16.2 | DAX1 inh confirm 8.4 | SF1 mutant ctr 4.8 | SMARCA2 conf 106.4 | GAL4-VP16 Luc 12.8 | hgDAF12 ag 12.5 | LXRb DAF12 ctr inactive
Cc1ccc(Cc2c(-c3ccc(C)cc3)nc3cc(C)ccn23)cc1	DAX1 inh-2 6.2, hgDAF-12 ag 17.8 | DAX1 inh confirm inactive | SF1 mutant ctr inactive | hgDAF12 ag inactive | LXRb DAF12 ctr inactive
CCOC(=O)Nc1ccc2c(c1)[C@@]1(CC(=O)N(CC(C)C)C1c1ccccc1)C(=O)N2C (some centres not stated)	none (no result: DAX1 inh-1)
Cc1ccc2nc(/C(C#N)=C\c3ccc(Oc4ccc([N+](=O)[O-])cn4)cc3)[nH]c2c1	none
COc1cccc(C(=O)Nc2ccc3c(C)cc(=O)oc3c2)c1	ssDAF12 agonist 1.0, hcDAF12 agonist 6.1, SMARCA2 activ 12.9, DAX1 inh-2 16.8, hgDAF-12 ag 13.4 | DAX1 inh confirm 14.4 | SF1 mutant ctr 10.2 | SMARCA2 conf 10.9 | GAL4-VP16 Luc 13.7 | hgDAF12 ag 21.1 | LXRb DAF12 ctr inactive
O=C(Nc1ccc2c(c1)OCO2)C1COc2ccccc2O1 (configuration not stated)	none
Cc1csc(NC(=O)c2oc3ccccc3c2C)n1	ssDAF12 agonist 2.1, hcDAF12 agonist 18.3, DAX1 inh-2 13.7, hgDAF-12 ag 18.6 | DAX1 inh confirm 13.4 | SF1 mutant ctr 8.0 | LXRb hcDAF ctr inactive | hcDAF12 ag 18.1 | hgDAF12 ag 17.1 | LXRb DAF12 ctr inactive
CCCC(=O)Nc1ccc2oc(-c3ccncc3)nc2c1	none
COc1ccc(/C=C/C(=O)O/N=C(\N)c2ccccn2)cc1OC	hcDAF12 agonist 7.2, DAX1 inh-2 6.2, hgDAF-12 ag 29.1 | DAX1 inh confirm 5.4 | SF1 mutant ctr 3.0 | LXRb hcDAF ctr inactive | hcDAF12 ag inactive | hgDAF12 ag 10.9 | LXRb DAF12 ctr inactive

Source: PubChem BioAssay
